According to PubChem BioAssay (NCATS):
Values without a mark were called inactive. Records with an inconclusive call do not appear. Where a call stands in place of a potency, no number is given. Activity calls are given as the source filed them. Calls follow the shape of the dose curve; as a rule, active = well fitted curve in the direction sought with a large enough effect; inconclusive = small, poorly fitted or top-dose-only effect, or another doubt; inactive = no such curve, though single readings can be large; an effect the other way counts as inactive or inconclusive.

Columns and labels:
[1] = target: Glutathione peroxidase 1 (Homo sapiens) (UniProt P07203); experiment: Primary qHTS Assay for Inhibitors of Recombinant Selenoprotein Glutathione Peroxidase 1 (GPX1) (AID 1845191); also: nearly all actives have a fitted effect of over 65% in size
Chain of Glutathione peroxidase 1 (Homo sapiens) (P07203 whole entry, looked up): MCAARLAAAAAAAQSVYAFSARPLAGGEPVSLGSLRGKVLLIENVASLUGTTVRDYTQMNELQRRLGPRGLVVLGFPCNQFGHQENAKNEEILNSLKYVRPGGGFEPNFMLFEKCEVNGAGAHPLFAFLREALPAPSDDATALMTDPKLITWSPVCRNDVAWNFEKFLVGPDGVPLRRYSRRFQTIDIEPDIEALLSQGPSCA
How it was run: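 GPX1 10 nM, GR 100 nM, GSH 1 mM, NADPH 0.5 mM, CHP 0.5 mM (final). 30-min cpd preincubation, RT. Ex340/Em450 read t=0, t=15 min.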

[2] = target: Phospholipid hydroperoxide glutathione peroxidase GPX4 (Homo sapiens) (UniProt P36969); experiment: Primary qHTS Assay for Inhibitors of Recombinant Selenoprotein Glutathione Peroxidase 4 (GPX4) (AID 1845192); also: series mostly up to about 50 µM; nearly all actives have a fitted effect of over 65% in size
Chain of Phospholipid hydroperoxide glutathione peroxidase GPX4 (Homo sapiens) (P36969 whole entry, looked up): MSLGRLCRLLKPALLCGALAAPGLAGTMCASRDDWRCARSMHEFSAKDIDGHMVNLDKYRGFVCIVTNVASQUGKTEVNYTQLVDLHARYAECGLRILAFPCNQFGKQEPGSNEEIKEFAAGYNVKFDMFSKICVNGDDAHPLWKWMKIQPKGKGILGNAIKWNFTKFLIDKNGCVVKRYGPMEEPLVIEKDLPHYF
How it was run: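 qHTS, GR-coupled: GPX4 200 nM + cpd 30 min RT → GSH 1 mM, NADPH 0.5 mM, GR 100 nM → CHP 0.5 mM start; fluor 340/450 at t0 and t15 min; no-enzyme wells as control.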

[3] = target: Luciferin 4-monooxygenase (Photinus pyralis) (UniProt P08659); experiment: Primary firefly luciferase (FLuc) qHTS assay for identification of artifact compounds. (AID 1845220); also: nearly all actives have a fitted effect of over 60% in size; as to activity change, negative = inhibition: series mostly up to about 54 µM
How it was run: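 In this counter-screen for luciferase artifacts, test compounds met substrate (10 uM each luciferin and ATP) before 10 nM enzyme started the reaction. Light output was measured 5 min later.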

[4] = Primary fluorescence-based thiol-reactive (MSTI) qHTS assay for identification of artifact compounds. (AID 1845221); also: nearly all actives have a fitted effect of over 65% in size; also: potency is read from the fitted curve at half-maximal effect;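 as to activity change, negative = thiol reactive: series mostly up to about 54 µM; thiol-reactive compounds lower the probe fluorescence signal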
How it was run: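 MSTI probe at 4 uM final in 2% DMSO/PBS pH 7.4; compounds, 1 h at room temperature in dark. Fluorescence Ex/Em 525/598 nm, normalised to Acetyl-MSTI and MSTI, fitted to 4-parameter Hill.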

[5] = system: Nanoluciferase (engineered Oplophorus gracilirostris luciferase); experiment: Primary Nanoluciferase (NLuc) qHTS assay for identification of artifact compounds. (AID 1845222);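 also: NLuc secreted into diluted conditioned medium of S16 cells; series mostly up to about 54 µM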
How it was run: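 Using secreted nanoluciferase in S16 culture medium (0.22 um filtered, 1:55 dilution), compounds were preincubated 15 min at RT. Signal was generated with Nano-Glo reagent (1:100) over 5 min.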

Structure (SMILES)	Potency [1]	Potency [2]	Potency [3]	Potency [4]	Potency [5]	activity, negative = inhibition [1]	activity change, negative = inhibition [2]	activity change, negative = inhibition [3]	activity change, negative = thiol reactive [4]	activity, negative = inhibition [5]
CC(=O)OC[C@H]1O[C@H](O[C@]2(CO)O[C@H](CO)[C@@H](OC(=O)/C=C/c3ccccc3)[C@@H]2O)[C@H](O)[C@@H](O)[C@@H]1O	inactive	inactive	inactive	4.62 µM (active)	inactive	–	–	–	–	–
CC1OC(OC2C(C)OC(OC3C(OC(=O)C45CCC(C)(C)CC4C4=CCC6C7(C)CCC(OC8OC(C(=O)O)C(O)C(O)C8OC8OC(CO)C(O)C(OC9OC(C)C(O)C(O)C9O)C8O)C(C)(CO)C7CCC6(C)C4(C)CC5)OC(CO)C(O)C3O)C(O)C2O)C(O)C(O)C1O (stereo not given)	–	–	–	–	–	-14% [at 9.52 µM]	-14.3% [at 9.73 µM]	-4.3% [at 11.6 µM]	122% [at 11.5 µM]	2.74% [at 11.6 µM]
CC1CCC2(CO)C(C(=O)O)=CCCC2C1(C)CCc1ccoc1 (stereo not given)	inactive	inactive	inactive	inactive	inactive	–	–	–	–	–
CC1OC(OC2C(O)C(OC3CCC4(C)C(CCC5(C)C4CC=C4C6CC(C)(COC7OC(CO)C(O)C(O)C7O)CC(O)C6(C)CCC45C)C3(C)C)OC(C(=O)O)C2O)C(O)C(O)C1OC1OCC(O)C(O)C1O (stereo not given)	inactive	inactive	–	–	–	–	–	0.0325% [at 11.6 µM]	24.3% [at 11.5 µM]	-3.08% [at 11.6 µM]
COC(=O)N1CCC(n2ncc3c(N4CCOCC4)nc(-c4ccc(NC(=O)Nc5ccc(CO)cc5)cc4)nc32)CC1	inactive	inactive	inactive	inactive	inactive	–	–	–	–	–
C[C@@H](Oc1cc(-n2cnc3ccc(OC4CCN(C)CC4)cc32)sc1C(N)=O)c1ccccc1C(F)(F)F	inactive	inactive	inactive	inactive	inactive	–	–	–	–	–
COc1cc(C(=O)NC2CCN(C)CC2)c(F)cc1Nc1ncc2c(n1)N(C1CCCC1)CC(F)(F)C(=O)N2C	inactive	inactive	inactive	inactive	inactive	–	–	–	–	–
Cc1cc2c(c(=O)[nH]1)OC(C(O)CC(C)C)O2 (stereo not given)	inactive	inactive	inactive	inactive	inactive	–	–	–	–	–
COC(=O)/C=C/C12COC(C)(C)C1C(O)C(OC(C)=O)C1(C)C2CCC2(C)C(c3ccoc3)OC(=O)C3OC321 (stereo not given)	inactive	inactive	inactive	inactive	inactive	–	–	–	–	–
C/C=C/C=C/C(O)=C1\C(=O)[C@]2(C)C3C(C(=O)CC/C=C/C)=C(O)C4(C)C1[C@]1(C)O[C@@]4(O)[C@@]3(C)O[C@@]12O	inactive	inactive	inactive	4.62 µM (active)	inactive	–	–	–	–	–
CC(=O)O[C@@H]1[C@@H](O)[C@H](O[C@H]2CC[C@]34C[C@]35CC[C@]3(C)[C@@H]([C@@]6(C)CC[C@@H](C(C)(C)O)O6)[C@@H](O)C[C@@]3(C)[C@@H]5C[C@H](O[C@@H]3O[C@H](CO)[C@@H](O)[C@H](O)[C@H]3O)[C@H]4C2(C)C)OC[C@H]1O	inactive	inactive	inactive	inactive	inactive	–	–	–	–	–
C[C@@H](O)[C@H](NC(=O)c1ccc(C#Cc2ccc(CN3CCOCC3)cc2)cc1)C(=O)NO	inactive	inactive	inactive	inactive	inactive	–	–	–	–	–
CO[C@H]1/C=C/C=C/C=C/C[C@H](OC(=O)[C@@H](C)NC(=O)C2CCCCC2)[C@H](C)[C@@H](O)/C(C)=C/CCc2cc(O)cc(c2)NC(=O)C1	inactive	inactive	inactive	5.61 µM (active)	inactive	–	–	–	–	–
CC(=O)O[C@H]1CC(C)(C)CC2[C@@]13[C@H](O)C[C@]1(C)[C@@]2(CCC2[C@@]4(C)CC[C@H](O[C@@H]5OC[C@H](O[C@@H]6O[C@H](CO)[C@@H](O)[C@H](O)[C@H]6O[C@@H]6OC[C@@H](O)[C@H](O)[C@H]6O)[C@H](O)[C@H]5O[C@@H]5O[C@H](CO)[C@@H](O)[C@H](O)[C@H]5O)C(C)(C)C4CC[C@]21C)O[C@@H]3O (stereo not given in full)	inactive	inactive	–	–	–	–	–	-0.127% [at 11.6 µM]	93.4% [at 11.5 µM]	2.06% [at 11.6 µM]
CCC(C)C(=O)O[C@H]1CCC=C2C=C[C@H](C)[C@H](CC[C@@H](O)C[C@@H](O)CC(=O)O)[C@H]21 (stereo not given in full)	inactive	inactive	inactive	inactive	inactive	–	–	–	–	–
C#CCN(Cc1cc2c(=O)n(C)c(CN3CCN(C)CC3)nc2cc1Cl)c1ccc(C(=O)NCc2cccnc2)cc1	inactive	inactive	inactive	inactive	inactive	–	–	–	–	–
O=C(C(c1ccccc1)c1ccccc1)N1CCN(CC(O)COc2cccc3ncccc23)CC1 (stereo not given)	inactive	inactive	inactive	inactive	inactive	–	–	–	–	–
CC[C@H](C)[C@H](NC(=O)[C@H]([C@@H](C)CC)N(C)C(C)=O)C(=O)N[C@H](C(=O)N[C@@H](CC(C)C)C(=O)[C@@]1(C)CO1)[C@@H](C)O	inactive	inactive	inactive	inactive	inactive	–	–	–	–	–
